Screening data: PubChem, National Center for Advancing Translational Sciences (NCATS)
Lassa entry inh – Lassa virus entry inhibition; Lassa virus pseudotype entry inhibition, cell reporter; Potency, µM (top dose mostly 37.9 µM), for inactives: top-dose activity change, negative = inhibition, most hits filed as inhibitors; actives 1.2% (n = 300,000); AID 540256; calls by dose curve; tested in HEK293 cells; also: potency is read from the fitted curve at half-maximal effect; nearly all actives have a fitted effect of over 50% in size
HCMV inh – inhibitors of human cytomegalovirus; actives 4.5% (n = 410,000); HFF cells, HCMV-luciferase reporter, 72 h; hits give low values; AID 1259415; activity change, negative = inhibition, % at 57.5 µM; in the data active = activity change below about -60%; inconclusive = no clear call, values can overlap the other calls; inactive = above about -39%
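HFF cells seeded 16 h at 37C, treated with compounds, infected with luciferase-reporter HCMV at MOI 1 PFU/cell; luciferase read at 72 h post infection, normalized to buffer-only and Salinomycin controls.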
VACV mCherry inh – inhibitors of vaccinia virus infection (mCherry reporter signal) | Vaccinia virus mCherry reporter infection, fluorescence | Potency, µM (series often up to 36.5 µM), inactives show at the top dose activity change, negative = inhibition, actives largely listed as inhibitors | actives 0.63% (n = 310,000) | AID 720579; calls by dose curve; tested in A549 cells; also: potency is read from the fitted curve at half-maximal effect; nearly all actives have a fitted effect of over 35% in size
Marburg entry inh – inhibitors of Marburg virus binding or cell entry; Marburg virus pseudotyped entry inhibition, cell reporter; Potency, µM (series often up to 37.8 µM), inactives show at the top dose activity change, negative = inhibition, hits mostly inhibitors; actives 1.8% (n = 300,000); AID 540276; calls by dose curve; tested in HEK293 cells; also: potency is read from the fitted curve at half-maximal effect
HCV inh – blocks hepatitis C virus; Huh7.5.1 HCVcc-Cre infection, luciferase reporter, 44 h; Potency, µM (top dose mostly 41.8 µM), for inactives: top-dose activity change, negative = inhibition, hits mostly inhibitors; actives 3.4% (n = 340,000); active = well fitted inhibition curve with a large enough effect; inconclusive = small, poorly fitted or top-dose-only effect, or another doubt; inactive = no such curve, though single readings can be large or run the other way; also: potency is read from the fitted curve at half-maximal effect
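Antiviral activity was scored by luciferase reporter output from cells infected with HCVcc-Cre (~0.5 moi) in presence of compound, 44 h infection period, cells seeded 1,000/well 4 h prior.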
VACV Venus inh – inhibitors of vaccinia virus (Venus reporter). actives 0.46% (n = 330,000). Vaccinia virus Venus reporter expression, fluorescence. Potency, µM (top dose mostly 36.5 µM), for the others: top-dose activity change, negative = inhibition, hits mostly inhibitors. AID 720580; calls by dose curve; tested in A549 cells; also: potency is read from the fitted curve at half-maximal effect; nearly all actives have a fitted effect of over 30% in size
An asterisk follows results filed as active; ! = not active in a repeat; [ ] = remark or other dose. Only some compounds are listed: those with a hit (about 7.8% of all), similar ones and a draw of the others. % is scaled to controls: 0 for no effect and ±100 for the full control effect.

CCOc1ccc(S(=O)(=O)/N=C(/Nc2ccc(S(N)(=O)=O)cc2)c2ccccc2)cc1 was read as HCMV inh -103* and HCV inh -14%.
`COc1ccc(CCNC(=O)c2cc(-c3ccc(Cl)cc3)on2)cc1OC` gave Lassa entry inh inconclusive, HCMV inh -10, VACV mCherry inh -14%, Marburg entry inh -9%[46.1 µM] and VACV Venus inh 0%.
O=c1c2ccc(Cl)cc2nc(-c2ccc([N+](=O)[O-])cc2)n1O was read as Lassa entry inh inconclusive, HCMV inh -98*, VACV mCherry inh inactive, Marburg entry inh inconclusive, HCV inh -23% and VACV Venus inh -25%.
For Cn1ncc(Cl)c1C(=O)NCc1ccc(Cl)cc1 the results were Lassa entry inh -15%, HCMV inh -72*, VACV mCherry inh -26%, Marburg entry inh -14%, HCV inh inconclusive and VACV Venus inh -16%.
COc1ccc(OC)c(NC(=O)CSc2nc(C)cs2)c1 was read as Lassa entry inh 1%, HCMV inh 32, VACV mCherry inh 0%, Marburg entry inh -9%, HCV inh 25µM* and VACV Venus inh -10%.
For CC1=C[C@@H](COCc2ccccc2)O[C@@]2(C1)C(=O)N(CC1CC1)c1ccccc12 the results were Marburg entry inh 1%[14.2 µM].
For CN1CCN(C(=O)C2CCN(S(=O)(=O)c3cnc[nH]3)CC2)CC1 the results were Lassa entry inh -1%, HCMV inh 16, VACV mCherry inh inactive, Marburg entry inh -12%[46.1 µM], HCV inh 12% and VACV Venus inh -8%.
Screening O=C(Nc1ccc(N2CCOCC2)c(S(=O)(=O)Nc2ccccc2Cl)c1)c1ccc(F)cc1 returned Lassa entry inh inconclusive, HCMV inh 29, VACV mCherry inh -12%, Marburg entry inh inconclusive, HCV inh 10µM* and VACV Venus inh -21%.
For COCCn1c(=N)c(C(=O)NCCc2ccc(OC)cc2)cc2c(=O)n3cccc(C)c3nc21 the results were Lassa entry inh -13%, HCMV inh 29, Marburg entry inh -10%, HCV inh 13% and VACV Venus inh 2%.
`O=C(c1ccco1)N1CCN(C(=S)Nc2cccc([N+](=O)[O-])c2)CC1` gave Lassa entry inh inconclusive, HCMV inh -69*, VACV mCherry inh inactive, Marburg entry inh inconclusive, HCV inh -18% and VACV Venus inh -11%.
For NC(=O)CC[C@H](NC(=O)c1ccc(F)cc1)C(=O)N1CCN(Cc2ccc3c(c2)OCO3)CC1 the results were Lassa entry inh -12%, HCMV inh -70*, VACV mCherry inh -19%, Marburg entry inh 9%, HCV inh 4% and VACV Venus inh -7%.
Screening CCC(=O)N1N=C(c2cccs2)CC1c1ccc(OC)cc1 (stereo not drawn) returned HCMV inh 91 and HCV inh inconclusive.
Screening Cc1ccc(S(=O)(=O)N2CCOCC2)cc1C(=O)Nc1ccc(-c2cn3ccsc3n2)cc1 returned Lassa entry inh inconclusive, HCMV inh -16, VACV mCherry inh inconclusive, Marburg entry inh inconclusive, HCV inh 10µM* and VACV Venus inh -30%.
Screening Cc1cccc(-n2ncc3c(NNC(=O)c4ccccc4Cl)ncnc32)c1 returned Lassa entry inh 1%[46.1 µM], HCMV inh -35, VACV mCherry inh -14% and VACV Venus inh 0%.
Screening CCCNC(=O)CCn1nc(-c2ccc(C)cc2)c2ccccc2c1=O returned Lassa entry inh -21%[46.1 µM], HCMV inh -65*!, VACV mCherry inh -24%, HCV inh -18% and VACV Venus inh -17%.
Screening CN(Cc1ccccc1N1CCCC1)C(=O)c1cc2ccccc2o1 returned Lassa entry inh -1%[46.1 µM], HCMV inh 61, VACV mCherry inh -8%, Marburg entry inh inconclusive, HCV inh inconclusive and VACV Venus inh -11%.
Screening Cc1oc(-c2ccccc2Cl)nc1CN1CCCC1c1ccc(F)cc1 (stereo not drawn) returned HCMV inh 16 and HCV inh -13%.
`COc1ccc([C@@H]2[C@@H](C(=O)N3CCOCC3)CC(=O)N2C(=O)/C=C/c2ccccc2)cc1` gave HCMV inh -29.
COc1ccc(CN2CCN(Cc3ccccc3C(F)(F)F)CC2)c(OC)c1 was read as Lassa entry inh inconclusive, HCMV inh inconclusive, VACV mCherry inh -9%, Marburg entry inh 11µM*, HCV inh -17% and VACV Venus inh -5%.
For COc1ccc(Oc2c(C(F)(F)F)oc3c(CN4CCCC(C)C4)c(O)ccc3c2=O)cc1 (stereo not drawn) the results were Lassa entry inh 14%[46.1 µM], HCMV inh -61*, VACV mCherry inh 0%, Marburg entry inh -4%[46.1 µM] and VACV Venus inh -10%.
Screening CC(C)CCN(C(=O)c1ccncc1)c1c(N)n(Cc2ccccc2)c(=O)[nH]c1=O returned HCMV inh -19 and HCV inh -17%.
`O=C(Nc1nc(-c2cc(Cl)sc2Cl)cs1)c1ccc(Br)s1` gave Lassa entry inh inconclusive, HCMV inh -11, VACV mCherry inh -16%, Marburg entry inh inconclusive, HCV inh inconclusive and VACV Venus inh -18%.
Screening O=C(Nc1cnn(Cc2ccc(F)cc2)c1)c1cc(-c2cccs2)on1 returned Lassa entry inh -9%, HCMV inh 16, Marburg entry inh -15% and HCV inh 8.9µM*.
`O=C(COc1ccccc1[N+](=O)[O-])Nc1ccc(NC(=O)c2cc3ccccc3o2)cc1` gave Lassa entry inh inconclusive, HCMV inh inconclusive, VACV mCherry inh inactive, Marburg entry inh inconclusive, HCV inh 11µM* and VACV Venus inh -8%.
`CCn1c(-c2ccccc2F)nc2cc(NC(C)=O)cc(C(=O)NCc3ncc(C)[nH]3)c21` gave VACV mCherry inh inactive and VACV Venus inh -12%.
For O=c1c2ccccc2sn1-c1ccccc1 the results were Lassa entry inh inconclusive, HCMV inh -83*, VACV mCherry inh inactive, Marburg entry inh inconclusive, HCV inh inconclusive and VACV Venus inh -21%.
Screening Cc1cc(C)n2c(SCC(=O)N3CCN(S(=O)(=O)c4ccc(Cl)cc4)CC3)nnc2n1 returned Lassa entry inh -11%, HCMV inh -73*, VACV mCherry inh -14%, Marburg entry inh 14%[46.1 µM], HCV inh 1% and VACV Venus inh -15%.
`O=C1C(SCCO)=C(SCCO)C(=O)c2ccccc21` gave Lassa entry inh 2.6µM*, HCMV inh -95*, VACV mCherry inh 10µM*!, Marburg entry inh 4µM*, HCV inh 10µM* and VACV Venus inh inconclusive.
For CC(C)CCCC(C)NC(=O)c1cc(S(=O)(=O)N2CCCCC2)ccc1N1CCOCC1 (stereo not drawn) the results were HCMV inh -6 and HCV inh 11µM*.
